Source: PubChem (Sanford-Burnham Center for Chemical Genomics)
CYP2C9 activ: activators of human CYP2C9 | recombinant CYP2C9, luciferin-H conversion, luminescence; active compounds read high; factor 1 = untreated enzyme, 0 = blocked | AID 1024 | activation factor at 5 µM | P11712 | actives 1.4% (n = 96,000);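 active = activation factor of 2 or more for CYP2C9 at a 5 µM dose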;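 also: 0 = sulfaphenazole-blocked wells and 1 = vehicle-only wells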
Mac1 fbg inh: inhibitors of human CD11b/CD18 binding to fibrinogen; actives 0.54% (n = 93,000); inhibition, % at 10 µM; K562 CD11b/CD18 adhesion to fibrinogen, ATPlite luminescence; Mn2+ added to activate the integrin; P05107+P11215;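 active = primary inhibition of 50% or more at 10 µM, then 40% or more on retest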
Target sequence (P05107 whole entry, looked up, other chains not shown): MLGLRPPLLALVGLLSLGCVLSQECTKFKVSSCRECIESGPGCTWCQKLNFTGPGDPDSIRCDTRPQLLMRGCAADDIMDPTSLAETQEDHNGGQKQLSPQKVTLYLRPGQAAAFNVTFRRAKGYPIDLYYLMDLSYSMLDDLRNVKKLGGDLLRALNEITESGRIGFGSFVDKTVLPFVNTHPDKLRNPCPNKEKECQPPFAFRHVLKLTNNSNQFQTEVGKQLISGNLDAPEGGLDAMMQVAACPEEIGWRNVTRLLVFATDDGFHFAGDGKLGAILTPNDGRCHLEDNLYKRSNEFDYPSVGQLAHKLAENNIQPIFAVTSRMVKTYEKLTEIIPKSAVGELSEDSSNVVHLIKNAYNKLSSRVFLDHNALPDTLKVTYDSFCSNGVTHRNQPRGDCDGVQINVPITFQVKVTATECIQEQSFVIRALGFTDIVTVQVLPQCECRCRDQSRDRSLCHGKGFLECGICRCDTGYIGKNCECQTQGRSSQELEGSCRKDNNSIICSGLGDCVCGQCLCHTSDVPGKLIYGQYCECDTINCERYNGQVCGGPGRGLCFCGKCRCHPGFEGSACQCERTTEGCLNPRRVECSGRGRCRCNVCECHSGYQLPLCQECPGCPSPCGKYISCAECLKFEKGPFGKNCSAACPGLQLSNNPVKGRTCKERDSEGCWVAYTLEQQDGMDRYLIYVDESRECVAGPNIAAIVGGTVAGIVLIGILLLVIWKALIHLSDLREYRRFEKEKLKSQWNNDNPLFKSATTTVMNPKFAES
CYP2C9 inh: blocks human cytochrome P450 2C9. CYP2C9 Supersomes, luciferin-H conversion, luminescence. P11712. inhibition, % at 5 µM. actives 20% (n = 96,000);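 active = blocking of liver enzyme CYP2C9 beyond about 50% at 5 µM, limit read from the data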
CYP2C19 act: increases human CYP2C19 enzyme activity; P33261; recombinant CYP2C19, luciferin-H EGE luminescence; active compounds read high; 0 = fully inhibited enzyme, 1 = untreated enzyme; activation factor at 5 µM; 96,000 tested, under 10 active; AID 1025;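 active = activation factor of at least 2 at 5 µM in the primary screen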;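 also: 0 = wells with 2.5 mM tranylcypromine and 1 = vehicle-only wells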
CD11b adhes enh: enhancers of human CD11b/CD18 binding to fibrinogen; activation, % at 10 µM; K562 CD11b/CD18 adhesion to fibrinogen, ATPlite luminescence; actives 0.07% (n = 93,000); P05107+P11215;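 active = 10 µM primary screen giving 50% or more activity, confirmed by 40% or more on retest at that dose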
CYP2C19 inh: human CYP2C19 inhibition. P33261. CYP2C19 Supersomes, luciferin-H EGE luminescence, 30 min. inhibition, % at 5 µM. actives 21% (n = 96,000);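 active = CYP2C19 inhibition above a set limit at 5 µM in the primary screen, cut at about 50% in these data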;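 also: plate controls were negative control wells for no effect and 2.5 mM tranylcypromine positive control for full effect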
* marks the source's active call; other numbers are inactive results; nt = no result shown. Only some compounds are listed: those with a hit (about 28% of all), similar ones and a draw of the others.

SMILES | CYP2C9 activ | Mac1 fbg inh | CYP2C9 inh | CYP2C19 act | CD11b adhes enh | CYP2C19 inh
CC1=C(C(=O)OC2CCCCC2)C(c2ccc(C)o2)C2=C(CCCC2=O)N1 (stereo unspecified) | 0.4 | 29 | 60* | 0.6 | 14 | 42
CCOc1cc(S(=O)(=O)NCC2OCCc3ccccc32)c(OCC)cc1-n1cnnn1 (stereo unspecified) | 0.5 | -7 | 51* | 0.7 | 0 | 32
COC(=O)CSc1nc(N)c2c3c(sc2n1)CCCC3 | 0.3 | 0 | 65* | 0.1 | -1 | 86*
O=C1CC(SC(=NCc2ccc3c(c2)OCO3)Nc2ccccc2)C(=O)N1 (stereo unspecified) | 0.5 | 0 | 48 | 0 | 1 | 96*
CCc1ccccc1NC(=O)NC1CCCCC1 | 1 | -15 | 3 | 0.8 | -1 | 19
N#Cc1cn(CC(=O)NCc2cccnc2)c2ccccc12 | 0.4 | 0 | 63* | 0.2 | 3 | 80*
CCOC(=O)COc1ccc(S(=O)(=O)Nc2ccc3c(c2)OCCO3)cc1 | 0.9 | 13 | 7 | 0.9 | 0 | 6
CCOc1ccc(S(=O)(=O)NCCCN2CCOCC2)c2ccccc12 | 1.6 | nt | -56 | 0.4 | nt | 60*
C=CCn1c(SCCCC)nc(O)cc1=O | 1 | 17 | 2 | 0.9 | -11 | 9
CC1CCCN(C(=O)C2CCN(CC3CC=CCC3)CC2)C1 (stereo unspecified) | 1.3 | -15 | -26 | 1 | -1 | -1
Cc1ccc(CNC(=O)C(NS(=O)(=O)c2cccs2)C(C)C)cc1 (stereo unspecified) | 0.5 | -2 | 52* | 0.1 | 1 | 85*
OCCNc1nc2ccc(Cl)cc2[nH]1 | 1.2 | -4 | -19 | 1.2 | -2 | -18
CC1=C(C(=O)OCc2ccccc2)C(c2ccoc2)C(C#N)=C(N)O1 (stereo unspecified) | 0.5 | -11 | 48 | 0.2 | 2 | 77*
CCN(C(=O)c1coc(=O)c2ccccc12)c1cc(OC)ccc1OC | 0.4 | 0 | 64* | 0.6 | 0 | 38
Cn1ncc2nc[nH]c(=O)c21 | 0.6 | -15 | 41 | 0.5 | -2 | 50*
Cc1ccccc1N(CC(=O)N/N=C/c1ccc(Cl)cc1)C(=O)c1ccccc1 | 0 | 6 | 98* | 0.3 | -1 | 68*
Cc1cc(C)n(C(=O)c2cc3ccccc3c(=O)o2)n1 | 1.4 | nt | -45 | 1 | nt | -4
O=C(CCC1CCCC1)N1CCN(C(=O)COc2ccccc2)CC1 | 1 | 4 | -3 | 1.1 | -5 | -5
Cc1ccc(-n2nnnc2SCC(=O)Nc2nc(-c3ccc(F)cc3)cs2)cc1C | 0.5 | nt | 52* | 0.7 | nt | 30
Cc1nn2c(-n3ccnc3)c3c(nc2c1-c1ccccc1)CCC3 | 0.4 | 6 | 63* | 0 | 0 | 96*
Cc1nc2ccc(NC(=O)Cc3cccs3)cc2s1 | 0.3 | 8 | 65* | 0.4 | -1 | 59*
CN1C(=O)c2cccc(NC(=O)CCc3ccccc3)c2C1=O | 0.4 | 0 | 62* | 0.3 | 8 | 70*
O=C(NCc1ccc2c(c1)OCO2)C1CC(c2ccccc2O)=NO1 (stereo unspecified) | 1.4 | 25 | -44 | 0.7 | -5 | 28
CCOc1ccc(-n2c(SCc3ccc(C(=O)OC)o3)nc3c(c2=O)SCC3)cc1 | 0.1 | -11 | 87* | 0.2 | 6 | 82*
CCCCNC(=O)CCCCCNS(=O)(=O)c1ccc(OC)cc1 | 0.7 | -21 | 27 | 0.8 | -2 | 16
SMILES | CYP2C9 activ | Mac1 fbg inh | CYP2C9 inh | CYP2C19 act | CD11b adhes enh | CYP2C19 inh
Cc1cccc(NS(=O)(=O)c2ccccc2)n1 | 1.1 | -26 | -8 | 1.1 | -1 | -6
CN(C)S(=O)(=O)N1CCN(c2ccccc2)CC1 | 0.5 | -39 | 50 | 0.1 | -1 | 86*
CCC(=O)Nc1cccc(-c2nnc(SCC(=O)c3ccccc3)n2C)c1 | 0.9 | -3 | 10 | 0.6 | -1 | 41
CC1(C(=O)NC2CCCC2)CCC(=O)N1CCC1=CCCCC1 (stereo unspecified) | 0.7 | 19 | 33 | 0.7 | 3 | 33
CC(C)N1CC=C2C(C#N)=C(N)C(C#N)(C#N)[C@H](c3ccoc3)[C@H]2C1 | 0.9 | -14 | 6 | 0.8 | 0 | 24
CCOc1cc(S(=O)(=O)Nc2ccccc2CC)ccc1Cl | 1.8 | 12 | -85 | 0.2 | -1 | 82*
